Source: PubChem BioAssay (Tox21)
Results filed as inconclusive are left out. Calls of active or inactive are those of the source. Unless noted, calls follow the shape of the full dose curve.

Key:
[1] = Nuclear factor erythroid 2-related factor 2/antioxidant responsive element (Nrf2/ARE) small molecule agonists: qHTS cell viability counter screen in human keratinocytes (AID 1919968; active = well fitted curve in the direction sought with a large enough effect in the repeat runs; an effect the other way counts as inactive or inconclusive; also: nearly all actives have a fitted effect of over 55% in size)
Method in brief: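 CellTiter-Fluor fluorescence, read 1 h after reagent, gave viability in the same wells as the ARE-luciferase assay. KeratinoSens cells (1,500/well) had 23 h compound exposure at 37 C/5% CO2 following 5 h plating.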

[2] = Nuclear factor erythroid 2-related factor 2/antioxidant responsive element (Nrf2/ARE) small molecule agonists: luciferase reporter gene qHTS assay in human keratinocytes (AID 1919969); also: nearly all actives have a fitted effect of over 35% in size
[3] = target: Gonadotropin-releasing hormone receptor (Homo sapiens) (UniProt P30968); assay: Human gonadotropin-releasing hormone receptor (GnRHR) small molecule agonists, calcium flux assay in GnRHR-HEK293 cells (AID 1920063); also: nearly all actives have a fitted effect of over 35% in size
Method in brief: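 Agonist mode: compounds at 15 concentrations, in triplicate, went onto calcium dye-loaded GnRHR-HEK293 cells. Intracellular calcium was then followed as 480/540 nm fluorescence at 1 s intervals over 3 min.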

[4] = target: KiSS-1 receptor (Homo sapiens) (UniProt Q969F8); assay: Human kisspeptin (KISS1R) small molecule agonists, calcium flux assay in KISS1R-HEK293 cells (AID 1920064; active = well fitted curve in the direction sought with a large enough effect in the repeat runs; an effect the other way counts as inactive or inconclusive)
Method in brief: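 Agonist mode: intracellular calcium rise tracked at 1 s intervals over 3 min (480/540 nm) immediately after compound addition to dye-loaded KISS1R-HEK293 stable cells. Each compound tested at 15 concentrations in triplicate.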

[5] = G protein-coupled receptor (GPCR) small molecule agonists, calcium flux assay: HEK293 wild type cell line counter screen (AID 1920065)
Method in brief: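 Calcium flux counter screen: compound added in agonist mode at 15 concentrations in triplicate to dye-loaded parental HEK293 cells. Fluorescence (480/540) read kinetically for 3 min; ATP served as positive control.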

[6] = p53 small molecule agonists, cell-based qHTS assay with human liver microsomes (AID 1963577);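 also: p53 response element beta-lactamase reporter cells with liver microsomes plus NADPH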
Method in brief: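 In this qHTS, p53 response-element beta-lactamase cells receive test compound together with a microsome/NADPH activating system (0.5 mg/mL final each) and are incubated 16 h at 37 C before LiveBLAzer fluorescence detection.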

[7] = p53 small molecule agonists, cell-based qHTS assay with rat liver microsomes (AID 1963578)
Method in brief: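 Agonist mode in p53RE-bla reporter cells, with compounds co-incubated 16 h at 37 C alongside 0.5 mg/mL rat liver microsomes and 0.5 mg/mL NADPH (final), followed by a 2 h LiveBLAzer detection step.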

[8] = p53 small molecule agonists, cell-based qHTS assay with rat liver microsomes: qHTS cell viability counter screen (AID 1963580); also: nearly all actives have a fitted effect of over 45% in size
Method in brief: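 Rat liver microsome (0.5 mg/mL final) and NADPH (0.5 mg/mL final) co-incubation with compounds for 16 h at 37 C on HCT-116 p53RE-bla cells; cytotoxicity taken from intracellular ATP luminescence.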

[9] = p53 small molecule agonists, cell-based qHTS assay: qHTS cell viability counter screen (AID 1963581); also: nearly all actives have a fitted effect of over 45% in size
Method in brief: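 Counter screen read by CellTiter-Glo luminescence (ATP content, 30 min at room temperature), run in the same wells as the beta-lactamase reporter read. HCT-116 p53RE-bla cells saw compounds for 16 h at 37 C.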

[10] = p53 small molecule agonists, cell-based qHTS assay (AID 1963582; active = well fitted activation curve with a large enough effect in the signal ratio in the repeat runs, not every such curve was filed as active; the % refers to the signal ratio)
Method in brief: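 Read-out is beta-lactamase FRET fluorescence after 2 h at room temperature with LiveBLAzer B/G substrate. p53 response element-bla cells were treated 16 h at 37 C with compounds in DMSO, added 5 h after seeding.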

[11] = target: 5-hydroxytryptamine receptor 2A (Homo sapiens) (UniProt P28223); assay: 5-hydroxytryptamine receptor 2A (HTR2A) small molecule antagonists, cell-based qHTS assay (AID 1963586); also: nearly all actives have a fitted effect of over 45% in size
Method in brief: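 CHO cells stably expressing human HTR2A were plated for 18 h at 37 C, then loaded with calcium dye for 1 h. Compounds were preincubated 5 min at room temperature before DOI (4 nM solution) was added. Kinetic fluorescence was read for 3 min.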

[12] = target: 5-hydroxytryptamine receptor 2A (Homo sapiens) (UniProt P28223); assay: 5-hydroxytryptamine receptor 2A (HTR2A) small molecule agonists, cell-based qHTS assay (AID 1963587); also: nearly all actives have a fitted effect of over 30% in size
Method in brief: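 Kinetic calcium-flux fluorescence (2 min, 1 sec intervals) after compound addition in agonist mode. HTR2A-CHO cells were cultured 18 h, then dye-loaded 1 h at 37 C.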

[13] = target: Muscarinic acetylcholine receptor M1 (Homo sapiens) (UniProt P11229); assay: Cholinergic receptor muscarinic 1 (CHRM1) small molecule antagonists, cell-based qHTS assay (AID 1963588); also: nearly all actives have a fitted effect of over 40% in size
Method in brief: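 Compounds were tested at 15 concentrations in three independent runs. Dye-loaded CHRM1-CHO cells were exposed 5 min at room temperature before stimulation by acetylcholine added at 50nM. Intracellular calcium was read kinetically on FDSS for 3 min.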

[14] = target: Muscarinic acetylcholine receptor M1 (Homo sapiens) (UniProt P11229); assay: Cholinergic receptor muscarinic 1 (CHRM1) small molecule agonists, cell-based qHTS assay (AID 1963589); also: nearly all actives have a fitted effect of over 35% in size
Method in brief: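 Agonist-mode calcium-flux screen: compounds at 15 concentrations, three independent runs, were pin-transferred onto dye-loaded human CHRM1-CHO cells. Fluorescence was then recorded kinetically every second over minutes.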

[15] = cAMP Responsive Elements (CRE) small molecule agonists, cell-based qHTS assay (AID 1963590)
Method in brief: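 Agonist mode: compound added to CRE-bla HEK 293T cells (2,000/well, 18 h after plating) for 3 h at 37 C/5% CO2. Reporter activity detected via FRET beta-lactamase substrate, 2 h room-temperature loading.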

[16] = target: Beta-2 adrenergic receptor (Homo sapiens) (UniProt P07550); assay: Adrenergic beta2 receptor (ADRB2) small molecule antagonists, cell-based qHTS assay (AID 1963592); also: series mostly up to about 92 µM; nearly all actives have a fitted effect of over 50% in size
Method in brief: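 Assay format: CHO-ADRB2 cells, 18-20hr seeding at 37C/5% CO2, then compound plus 1nM isoproterenol agonist mix for 0.5hr RT. Homogeneous time-resolved fluorescence cAMP detection after 1hr, expressed as 665/615 nm ratio.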

[17] = target: D(2) dopamine receptor (Homo sapiens) (UniProt P14416); assay: Dopamine D2 receptor (DRD2) small molecule agonists, cell-based qHTS assay (AID 1963594); also: nearly all actives have a fitted effect of over 35% in size
Method in brief: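 cAMP accumulation in DRD2-HEK293 cells measured by HTRF after 1 h detection; compounds added 10 min before NKH477 (200nM […]) forskolin-analogue stimulation, 30 min at room temperature, with Ro20-1724 present at 0.1 mM final.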

[18] = target: D(2) dopamine receptor (Homo sapiens) (UniProt P14416); assay: Dopamine D2 receptor (DRD2) small molecule antagonists, cell-based qHTS assay (AID 1963595; active = well fitted inhibition curve with a large enough effect in the signal ratio in the repeat runs, with a control signal flat; the % refers to the signal ratio)
Method in brief: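 Antagonist mode in DRD2-HEK293 cells: after compound addition with 0.1 mM Ro20-1724, cells received quinpirole (12 nM) and NKH477 (200 nM) for 30 min at room temperature; HTRF cAMP read after 1 h detection.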

[19] = cAMP Responsive Elements (CRE) small molecule antagonists, cell-based qHTS assay (AID 1963591; active = well fitted inhibition curve with a large enough effect in the signal ratio in the repeat runs, not every such curve was filed as active; the % refers to the signal ratio)
Method in brief: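 Antagonist mode: compounds are added alongside the adenylyl cyclase activator NKH477 (0.25 uM final) to CRE-bla HEK293T cells for 3 h. LiveBLAzer FRET substrate, 2 h at room temperature, reports bla expression.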

[20] = p53 small molecule agonists, cell-based qHTS assay with human liver microsomes: qHTS cell viability counter screen (AID 1963579); also: nearly all actives have a fitted effect of over 45% in size
Method in brief: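 Metabolically activated exposure: compounds, human liver microsomes and NADPH (0.5 mg/mL final apiece) were added to p53RE-bla cells seeded 5 h earlier, left 16 h at 37 C, and then assessed for viability by CellTiter-Glo luminescence.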

Measured: Potency

Sequence of KiSS-1 receptor (Homo sapiens) (Q969F8 whole entry, looked up): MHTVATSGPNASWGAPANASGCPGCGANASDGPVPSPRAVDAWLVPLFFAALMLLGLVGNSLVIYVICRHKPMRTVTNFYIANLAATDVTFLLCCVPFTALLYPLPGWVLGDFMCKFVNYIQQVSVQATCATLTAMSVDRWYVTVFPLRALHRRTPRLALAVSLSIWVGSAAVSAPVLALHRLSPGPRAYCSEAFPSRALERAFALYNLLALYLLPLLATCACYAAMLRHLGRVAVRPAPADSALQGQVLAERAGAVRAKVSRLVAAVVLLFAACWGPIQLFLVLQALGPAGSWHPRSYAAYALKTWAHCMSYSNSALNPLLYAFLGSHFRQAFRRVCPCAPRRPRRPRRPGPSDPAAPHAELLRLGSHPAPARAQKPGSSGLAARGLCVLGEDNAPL
Sequence of D(2) dopamine receptor (Homo sapiens) (P14416 whole entry, looked up): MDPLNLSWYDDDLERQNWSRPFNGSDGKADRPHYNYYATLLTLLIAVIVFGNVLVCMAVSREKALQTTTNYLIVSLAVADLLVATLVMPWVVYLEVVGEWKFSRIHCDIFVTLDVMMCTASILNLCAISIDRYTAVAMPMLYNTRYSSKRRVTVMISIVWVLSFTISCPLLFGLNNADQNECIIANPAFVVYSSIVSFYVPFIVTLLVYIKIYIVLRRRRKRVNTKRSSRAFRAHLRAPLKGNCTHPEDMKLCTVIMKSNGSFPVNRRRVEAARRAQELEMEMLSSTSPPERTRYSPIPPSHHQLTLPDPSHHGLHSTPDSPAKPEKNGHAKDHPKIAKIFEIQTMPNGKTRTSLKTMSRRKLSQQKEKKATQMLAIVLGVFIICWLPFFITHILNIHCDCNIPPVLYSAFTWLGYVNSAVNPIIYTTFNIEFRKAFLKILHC
Sequence of Muscarinic acetylcholine receptor M1 (Homo sapiens) (P11229 whole entry, looked up): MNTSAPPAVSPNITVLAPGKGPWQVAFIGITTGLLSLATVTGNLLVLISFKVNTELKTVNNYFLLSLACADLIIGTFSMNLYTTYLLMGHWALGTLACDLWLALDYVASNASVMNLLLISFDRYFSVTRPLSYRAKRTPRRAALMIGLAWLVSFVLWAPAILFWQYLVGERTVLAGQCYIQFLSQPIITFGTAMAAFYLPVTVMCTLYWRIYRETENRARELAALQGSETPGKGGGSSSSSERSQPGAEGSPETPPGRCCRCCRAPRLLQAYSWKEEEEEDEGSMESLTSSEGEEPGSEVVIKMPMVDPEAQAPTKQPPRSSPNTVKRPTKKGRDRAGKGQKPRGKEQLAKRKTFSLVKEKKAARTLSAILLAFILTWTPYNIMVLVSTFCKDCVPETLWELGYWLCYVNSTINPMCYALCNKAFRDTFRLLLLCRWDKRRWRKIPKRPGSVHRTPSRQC
Sequence of 5-hydroxytryptamine receptor 2A (Homo sapiens) (P28223 whole entry, looked up): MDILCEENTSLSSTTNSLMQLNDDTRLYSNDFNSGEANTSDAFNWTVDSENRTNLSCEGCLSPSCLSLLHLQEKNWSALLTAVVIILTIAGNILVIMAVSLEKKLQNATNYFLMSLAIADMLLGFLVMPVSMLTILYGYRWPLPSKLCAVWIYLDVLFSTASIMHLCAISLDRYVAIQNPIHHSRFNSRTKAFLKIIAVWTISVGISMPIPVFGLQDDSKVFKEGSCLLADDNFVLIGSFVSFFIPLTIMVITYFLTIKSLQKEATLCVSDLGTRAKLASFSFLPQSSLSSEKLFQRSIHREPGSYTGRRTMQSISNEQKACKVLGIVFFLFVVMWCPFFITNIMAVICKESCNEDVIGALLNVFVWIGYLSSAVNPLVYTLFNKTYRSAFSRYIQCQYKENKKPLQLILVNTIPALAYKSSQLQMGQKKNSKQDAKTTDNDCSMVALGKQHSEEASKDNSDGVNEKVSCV
Sequence of Beta-2 adrenergic receptor (Homo sapiens) (P07550 whole entry, looked up): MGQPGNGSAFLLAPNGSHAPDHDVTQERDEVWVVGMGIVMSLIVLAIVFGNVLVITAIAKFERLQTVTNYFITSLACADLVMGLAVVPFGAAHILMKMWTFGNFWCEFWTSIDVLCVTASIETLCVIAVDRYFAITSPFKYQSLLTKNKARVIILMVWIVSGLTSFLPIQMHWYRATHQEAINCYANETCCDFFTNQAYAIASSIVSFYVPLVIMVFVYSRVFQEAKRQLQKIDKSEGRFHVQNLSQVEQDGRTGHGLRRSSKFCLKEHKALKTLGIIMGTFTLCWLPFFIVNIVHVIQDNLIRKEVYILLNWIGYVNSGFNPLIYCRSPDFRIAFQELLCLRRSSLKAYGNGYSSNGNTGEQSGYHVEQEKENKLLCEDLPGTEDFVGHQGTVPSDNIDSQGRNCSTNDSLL
Sequence of Gonadotropin-releasing hormone receptor (Homo sapiens) (P30968 whole entry, looked up): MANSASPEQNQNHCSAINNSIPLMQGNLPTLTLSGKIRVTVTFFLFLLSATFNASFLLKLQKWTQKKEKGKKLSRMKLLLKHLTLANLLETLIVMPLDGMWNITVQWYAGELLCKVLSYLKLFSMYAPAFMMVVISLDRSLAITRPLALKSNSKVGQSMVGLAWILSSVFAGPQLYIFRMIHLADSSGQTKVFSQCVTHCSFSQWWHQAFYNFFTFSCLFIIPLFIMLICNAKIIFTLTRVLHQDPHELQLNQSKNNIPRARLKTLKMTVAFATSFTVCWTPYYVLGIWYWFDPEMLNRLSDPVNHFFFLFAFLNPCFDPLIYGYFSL

O=P(O)(OCc1ccccc1)OCc1ccccc1
not listed: [19] | [20]
inactive: all other assays above

CC(C)[C@H]1CC[C@@H](C)CC1=O
not listed: [16] | [20]
inactive: all other assays above

Brc1cc(Br)cc(Br)c1
not listed: [11] | [20]
inactive: all other assays above

O=c1cccc[nH]1
not listed: [7]
inactive: all other assays above

CCCCCCCCSCC
not listed: [19] | [20]
inactive: all other assays above

CC/C=C\CCO
not listed: [8] | [18] | [20]
inactive: all other assays above

C1COC1
not listed: [13] | [16] | [20]
inactive: all other assays above
